Rows were chosen to be rich in hits. Some 3.8% of all compounds tested hit in one or more screens of this group.
p-CIP stab down: p/CIP protein destabilization. F442A p/CIP-EGFP cells, EGFP fluorescence, 16 h. decrease of EGFP signal, % at 10 µM. 0.01% of 290,000 active. Q05BA5;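 active means EGFP signal decrease of at least 30% at 10 µM or well 3 SD below plate mean, unless failing retest; inactive means the rest, including hits failing retest or dose response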
NALP1 inh: blocks the NALP1 inflammasome reconstituted in yeast. 0.61% of 280,000 active. inhibition, % at 10 µM. S. cerevisiae NALP1/ASC/caspase-1 growth, X-gal OD620, 72 h; in the data active means inhibition mostly above about 24%, no sharp cut-off; inactive means mostly below about 32%
HSF-1 act: increases HSF-1 driven luciferase reporter signal. NIH3T3-HGL HSF-1 luciferase reporter, MG132, 8 h; 100% = twice DMSO control signal. 1.7% of 300,000 active. activation, % at 9 µM. AID 504408;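 active means mean replicate activation of at least 50% with a set share of replicates each reaching 50%; inconclusive means only one of those two conditions met; inactive means mean below 50% and too few replicates reaching it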
HSF1 inh: HSF1 inhibition. AID 2098. NIH3T3-HGL HSE-luciferase, MG132-induced, luminescence 8 h; active compounds read low. activity change, negative = inhibition, % at 7.5 µM (by protocol). 0.77% of 300,000 active;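 active means more than half of replicate wells show activity change below -50%, luminescence cut by over half; inconclusive means some wells, but at most half, below -50%; inactive means no replicate well below -50%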;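 further: luciferase reports HSF-1 transcriptional activity via heat shock element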
Hsp70 act: switches on Hsp70 transcription; 0.04% of 200,000 active; activation, % at 10 µM; HeLa Hsp70 promoter luciferase reporter, luminescence; scaled: vehicle 0, proteasome-inhibitor control 100%;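 active means activation above the mean across all tested compounds plus 3 SD, cutoff set per campaign, cut at about 5.5% in these data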
HSP90 inh: HSP90 refolding inhibition in rabbit reticulocyte lysate; luciferase refolding luminescence, 3 h; inhibition, % at 5.6 µM; 0.91% of 290,000 active;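 active means inhibition above the screen-wide mean plus 3 SD, computed separately per campaign, cut at about 16% in these data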;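 further: inhibitors lower the luminescence because luciferase stays unfolded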
Of the large screens only hits and unclear results are named; the others gave an inactive call.

S=C1NC(c2ccccc2)=NCN1c1ccccc1	none
O=C(CNC(=O)c1ccc2c(c1)OCO2)N/N=C(Br)/C=C/c1ccccc1	HSF-1 act 65.8
c1ccc2c(Cn3ccnc3)cccc2c1	none (no result: Hsp70 act)
OC(CSc1ccccc1Cl)CN1CCN(c2ccccc2F)CC1 (stereo not drawn)	none
COc1ccc(/C=N/Nc2nnc(C)n2N)cc1OC(C)=O	HSF-1 act 80 (no result: Hsp70 act)
COc1ccc(Cl)cc1NC(=O)COc1ccc(S(=O)(=O)N2CCOCC2)cc1C	none (no result: Hsp70 act)
CNC(=O)/C(C#N)=C/c1ccc(-c2ccc(OC)cc2[N+](=O)[O-])o1	HSF1 inh -89.3
O=C(CN1CCN(c2ccc(O)cc2)CC1)Nc1cc(S(=O)(=O)N2CCCC2)ccc1Cl	HSF1 inh -56.4
O=C(CCCc1nc(-c2ccccc2)no1)NC1CCCCC1	none (no result: Hsp70 act)
N=C1C(c2nc3ccccc3[nH]2)=C(O)CN1c1ccc(CC(=O)O)cc1	HSF1 inh -54
Cc1ccc(Nc2nnc(SCC(=O)Nc3ccc(S(=O)(=O)N4CCOCC4)cc3)s2)cc1	HSF-1 act 72
CO[C@H]1C[C@@H]2CC[C@@H](C)[C@@](O)(O2)C(=O)C(=O)N2CCCC[C@H]2C(=O)O[C@H]([C@H](C)C[C@@H]2CC[C@@H](O)[C@H](OC)C2)CC(=O)[C@H](C)C=C(C)[C@@H](O)[C@@H](OC)C(=O)[C@H](C)C[C@H](C)C=CC=CC=C1C	NALP1 inh 66 (no result: HSF-1 act, HSF1 inh, Hsp70 act, HSP90 inh)
O=C(Nc1ccccc1C(F)(F)F)c1cc(-c2ccco2)on1	none (no result: Hsp70 act)
CC(Cc1cnccn1)NC(=O)c1cc(COc2ccc(F)cc2F)on1 (stereo not drawn)	none (no result: Hsp70 act)
O=c1ccn(Cc2ccc(F)cc2)c2ccnc(C(F)(F)F)c12	none
Clc1ccc(-c2cc(CSc3ccccc3)on2)cc1	HSF-1 act 66
CN(C)C1(CNC(=S)Nc2ccccc2C(F)(F)F)CCCCC1	none (no result: HSF-1 act, HSF1 inh)
O=[N+]([O-])c1cc(Cl)ccc1-c1nc(-c2ccccc2)no1	HSF-1 act 95
C=CCn1c(-c2sc3nc(C)cc(C)c3c2N)n[nH]c1=S	none (no result: Hsp70 act)
Cc1cc(C)cc(NS(=O)(=O)c2c(C)[nH]c(=O)[nH]c2=O)c1	none (no result: Hsp70 act)
COc1ccc(C(=O)N/N=C(\c2ccccc2)c2ccccn2)cc1	HSF-1 act 99.6
COC(=O)c1scc(C)c1N/N=C(\C)c1cc(F)c(Cl)cc1F	NALP1 inh 42.0
N=c1c(S(=O)(=O)c2ccc(Cl)cc2)cc2c(=O)n3ccccc3nc2n1Cc1ccco1	HSF-1 act 136.9 (no result: Hsp70 act)
S=C(NCCN1CCOCC1)N1CCN(c2cccc(Cl)c2)CC1	none (no result: Hsp70 act)
O=C(NCc1ccccc1)c1cnc(Cl)c(Cl)c1	none (no result: Hsp70 act)
C#CCOCCOCCOCCNc1nc(N2CCN(C(=O)CCCCCCCCCCNC(=O)[C@H](CCCCN)n3cc(C[C@@H](C)CC)nn3)CC2)nc(N2CCN(C(=O)CCCCCCCCCCNC(=O)[C@H](CCCCN)n3cc(C[C@@H](C)CC)nn3)CC2)n1	none (no result: p-CIP stab down, NALP1 inh, Hsp70 act, HSP90 inh)
N#CC12CCCCC1CC1CCCCC1(C#N)N2CCO (stereo not drawn)	none
O=C1C(Nc2ccccc2)=C(N2CCCCC2)C(=O)c2ccccc21	none
Cc1sc2c(c1C)C(O)=C(C(=O)Nc1ccccc1)S(=O)(=O)N2C	none (no result: Hsp70 act)
Cc1[nH]n(-c2ccccc2)c(=O)c1C(c1ccccc1C(=O)O)c1c(C)[nH]n(-c2ccccc2)c1=O	none
O=C(/C(=C/c1ccc(Cl)cc1)c1nc2ccccc2[nH]1)c1ccccc1	HSF-1 act 184.1
c1ccc(-c2n[nH]c3ccccc23)cc1	NALP1 inh 22.3
CCOC(=O)C1=NN(C(=O)c2ccccc2)C(O)(c2ccc(C)cc2)C1 (stereo not drawn)	HSF-1 act 317.6
O=C1c2cccc3cccc(c23)C(=O)N1CCN1CCN(CC(O)COc2ccc3ccccc3c2)CC1 (stereo not drawn)	none
COc1ccc(C2C=C(C34CC5CC(CC(C5)C3)C4)NC(=S)N2)cc1OC (stereo not drawn)	none
Cc1cc(SC#N)cc(C)c1NC(=O)CCl	HSF-1 act 136
COc1cc(Cl)ccc1OCc1cc(C(=O)NC(C)Cc2cnccn2)no1 (stereo not drawn)	HSF-1 act 59.1 (no result: Hsp70 act)
CCC(=O)Nc1cccc(C(=O)OCC(=O)c2ccccc2Cl)c1	HSF-1 act 65.1
O=C(NC1CCCN(Cc2ccccc2F)C1)c1cccs1 (stereo not drawn)	HSF-1 act 62.2 (no result: Hsp70 act)
O=[N+]([O-])c1ccc(-c2cn(-c3ccccc3F)c(=S)[nH]2)cc1	HSF-1 act 60.3
COc1ccc(CN(CCCN2CCOCC2)C(=O)Nc2cccc(Cl)c2)cc1OC	HSF1 inh -52.1

Source: PubChem
